# Pf Dd2 growth – qHTS Primary assay for Inhibitors of Plasmodium falciparum Dd2 growth in vitro | P. falciparum Dd2 growth, SYBR Green, 72 h | Potency, µM (series often up to 28.9 µM), inactives show at the highest dose activity, negative = inhibition, usual class: inhibitors | AID 1347417, 2020 | 120,000 tested, 4.3% active; active = well fitted inhibition curve with a large enough effect;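 also: plate controls were DMSO vehicle for no effect and reference drug for full effect; nearly all actives have a fitted effect of over 65% in size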
#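 Infected erythrocytes (Dd2, 0.3% parasitemia, 2.5% hematocrit final) are added to compound in RPMI-1640/Albumax II medium, grown 72 h at 37C in low oxygen, then lysed with saponin/Triton-X containing SYBR Green and read by fluorescence.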
# Active calls of the source: *; i = inactive; [ ] = another dose, or the depositor's remark. The full list was thinned out, with hits kept by preference. Potency is read from the fitted curve at half-maximal effect.
SMILES,Pf Dd2 growth
COc1ccc(N2CC(C(=O)N3CCC(C(=O)N4CCN(c5ncccn5)CC4)C3)NC2=O)cc1 (configuration not stated),-4%
COc1ccc(C(=O)NC2CCN(c3cnn(C)c(=O)c3)CC2)c(OC)c1,-19%
COCCNS(=O)(=O)c1cc(C(=O)O)cc(-c2cccc(C(C)N(C)C)c2)c1 (configuration not stated),-3%
CCn1cc(S(=O)(=O)c2ccccc2)c(=O)c2cc(C)ccc21,-21%
Cc1ccc(-c2cccc(CN3C4CCC3CN(C(=O)c3ccncc3)C4)c2)c(C)c1,-21%
CCC(CC)NC(=O)CCc1nc(C2CCCN2C(=O)NC(C)C)no1 (configuration not stated),i
COc1ccc(CC(=O)N2Cc3ccccc3CC23CCCN(C(=O)CN)C3)cc1 (configuration not stated),-21%
O=c1n(-c2ccc(C(F)(F)F)cc2)nc2n1CCN(Cc1ccsc1)C2,-21%
COCCN1C(=O)CC[C@]2(C(=O)N3CCC(N4CCCCC4)CC3)CCCC[C@@H]12,-7%
C#CCNC(=O)C[C@@H]1C[C@@H](C(C)C)[C@H](CNS(=O)(=O)c2cccc(C#N)c2)C=C1C,11µM*
Cc1ncnc(N2CCC3(CC2)CC(=O)N(CCCc2ccccc2)C3)c1C,-21%
Cc1cccc(C(=O)N2C(C(=O)NCc3ccccc3)COC23CCN(C(=O)CC(C)(C)C)CC3)c1 (configuration not stated),7.9µM*
COC(=O)c1ccccc1NC(=O)N1CCc2c(sc3c2CCCC3)C1c1ccc(F)cc1 (configuration not stated),i
Cc1nn2c(=O)cc(COC(=O)c3ccc(C(C)(C)C)cc3)nc2s1,18%
COc1ccccc1C(=O)Nc1ccc2ncnc(N3CCCCC3)c2c1,i
CCCCc1c(C)nc2c(-c3ccc(Cl)cc3)c(C)[nH]n2c1=O,-19%
CCN(CC)C(=O)C1=C(C)Nc2nc3ccccc3n2C1c1ccc(Cl)cc1 (configuration not stated),-10%
N#Cc1ccc(CN2CCC3(CC(c4cccc(C(F)(F)F)c4)=NO3)C2)cc1 (configuration not stated),-18%
CC(C)Oc1ccc(CNC(=O)c2cc3n(n2)CC(c2ccc(Cl)cc2)OC3)cc1 (configuration not stated),i
CCS(=O)(=O)c1c(Nc2cc(C)ccc2C)sc(C(=O)c2ccccc2)c1N,-21%
Cc1ccc(C(=O)N2CCC[C@H]2c2nc(-c3ccccc3)no2)c(C)c1,i
Cc1nc(C)c(C(=O)N2CCC(N3C(=O)C4(CCCCC4)C3c3ccccc3)CC2)s1 (configuration not stated),13µM*
CCCNC(=O)NC[C@@H]1C=C(C)[C@H](Cc2nc3nc(OC)ccc3[nH]2)C[C@H]1C(C)C,10µM*
O=C(c1cccnc1)N1CCC(c2nnc3n2C(C(=O)N2CCOCC2)CC3)CC1 (configuration not stated),26%[44.1 µM]
COc1ccc(NC(=O)C2Cc3ccccc3CN2S(=O)(=O)c2ccccc2)cc1OC (configuration not stated),-25%
SMILES,Pf Dd2 growth
COc1cc(C2c3c(-c4ccccc4O)n[nH]c3C(=O)N2Cc2ccco2)ccc1OCC(C)C (configuration not stated),2.2µM*
CCOC(=O)C1CCCN(C(=O)c2cnc3cc(C)nn3c2)C1 (configuration not stated),-2%[44.1 µM]
O=C(NC1CC1)[C@@H]1CN(Cc2ccc(OC(F)(F)F)cc2)C[C@H]1CO,13µM*
Cc1ccc(NC(=O)Cn2cc(S(=O)(=O)Cc3cccc(Cl)c3)c3ccccc32)cc1C,2%
COC(=O)C1=C(C)N(Cc2ccccc2F)C(=O)CC1c1ccc(F)cc1F (configuration not stated),i
CC(C)C1=NOC2(CCCN(C(=O)c3ccc4c(c3)OCO4)C2)C1 (configuration not stated),18%
Cn1cccc1CN1CCC(N2CCOC2=O)CC1,4%[44.1 µM]
O=C1CCN(C(=O)[C@@H](Cc2ccccc2)NS(=O)(=O)c2cccs2)CCOCCN1,i
CCCc1nnc(C[C@@H]2C[C@@H](C(C)C)[C@H](CN3CC[C@H](NC(C)=O)C3)C=C2C)o1,5µM*
Cc1cc(C)cc(NC(=O)N2CCCC(Cn3cnc4cccnc43)C2)c1 (configuration not stated),-11%
CC(C)NC(=O)C[C@@H]1O[C@H](CNCc2cccc(Cl)c2)[C@@H](O)[C@H]1O,8%[44.1 µM]
COCCNC(=O)C(NC(=O)c1cccc(OC)c1)C1CCN(C(=O)c2ccc(C)cc2)CC1 (configuration not stated),i
Cn1ccc(C(=O)N[C@@H]2COCC[C@H]2Oc2ccc(CO)cc2)cc1=O,-7%
CN1CCC(NC[C@H]2COCc3nc4cccnc4n32)CC1,-13%[44.1 µM]
CCOc1ccc(CCNC(=O)c2cn(-c3cccc(OC)c3)c(=O)c3ccccc23)cc1,-23%
CC(C)CCNC(=O)C1CCN(C(=O)c2cc3sccc3n2Cc2ccc(Cl)cc2)CC1,13µM*
CC(C)CN(CC(C)C)c1nnc(NC(=O)Nc2cccc(C(F)(F)F)c2)s1,11µM*
O=C1CCCCC(C(=O)NCc2ccco2)N1 (configuration not stated),38%
CCS(=O)(=O)N1CCCCCCNC(=O)[C@@H]2C[C@@H](C(=O)N3CCN(c4ccccn4)CC3)C[C@@H]21,-15%
